# Data taken from the supplement of paper PMC4466140.
# What was measured:
# Assay in all cases: SPOT peptide array binding signal intensity (averaged, normalized) (arbitrary units (background-subtracted, floor 0; scale differs between SH3 domains)); higher = stronger binding of the SH3 domain to the peptide
# [1] = biological target: AgAbp1
# Experimental: (§1)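 GST-tagged SH3 domains from S. cerevisiae (Sc), A. gossypii (Ag), C. albicans (Ca) and S. pombe (Sp) were incubated at 10 ug/ml overnight at 4 C on cellulose SPOT membranes carrying 292 synthetic 15-mer peptides mined from the S. cerevisiae proteome (cysteines replaced by serines). Binding was detected with anti-GST antibody, HRP secondary and chemiluminescence, quantified with Genespotter, and reported as normalized spot intensities averaged over biological replicates.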
# [2] = biological target: AgBbc1
# Experimental: as §1
# [3] = biological target: AgBem1-D1
# Experimental: as §1
# [4] = biological target: AgBzz1-D1
# Experimental: as §1
# [5] = biological target: AgBzz1-D2
# Experimental: as §1
# [6] = biological target: AgCyk3
# Experimental: as §1
# [7] = biological target: AgFus1
# Experimental: as §1
# [8] = biological target: AgHof1
# Experimental: as §1
# [9] = biological target: AgHse1
# Experimental: as §1
# [10] = biological target: AgLsb1
# Experimental: as §1
# [11] = biological target: AgLsb4
# Experimental: as §1
# [12] = biological target: AgMyo5
# Experimental: as §1
# [13] = biological target: AgNbp2
# Experimental: as §1
# [14] = biological target: AgRvs167
# Experimental: as §1
# [15] = biological target: AgSho1
# Experimental: as §1
# [16] = biological target: AgSla1-D1-D2
# Experimental: as §1
# [17] = biological target: AgSla1-D3
# Experimental: as §1
# [18] = biological target: CaAbp1-D1
# Experimental: as §1
# [19] = biological target: CaAbp1-D2
# Experimental: as §1
# [20] = biological target: CaBbc1
# Experimental: as §1
# [21] = biological target: CaBem1-D1
# Experimental: as §1
# [22] = biological target: CaBzz1-D1
# Experimental: as §1
# [23] = biological target: CaBzz1-D2
# Experimental: as §1
# [24] = biological target: CaCyk3
# Experimental: as §1
# [25] = biological target: CaFus1
# Experimental: as §1
# [26] = biological target: CaHof1
# Experimental: as §1
# [27] = biological target: CaHse1
# Experimental: as §1
# [28] = biological target: CaLsb1
# Experimental: as §1
# [29] = biological target: CaLsb4
# Experimental: as §1
# [30] = biological target: CaMyo5
# Experimental: as §1
# [31] = biological target: CaNbp2
# Experimental: as §1
# [32] = biological target: CaRvs167
# Experimental: as §1
# [33] = biological target: CaRvs167-3
# Experimental: as §1
# [34] = biological target: CaSho1
# Experimental: as §1
# [35] = biological target: CaSla1-D1-D2
# Experimental: as §1
# [36] = biological target: CaSla1-D3
# Experimental: as §1
# [37] = biological target: ScAbp1
# Experimental: as §1
# [38] = biological target: ScBbc1
# Experimental: as §1
# [39] = biological target: ScBem1-D1
# Experimental: as §1
# [40] = biological target: ScBzz1-D1
# Experimental: as §1
# [41] = biological target: ScBzz1-D2
# Experimental: as §1
# [42] = biological target: ScCyk3
# Experimental: as §1
# [43] = biological target: ScFus1
# Experimental: as §1
# [44] = biological target: ScHof1
# Experimental: as §1
# [45] = biological target: ScHse1
# Experimental: as §1
# [46] = biological target: ScLsb1
# Experimental: as §1
# [47] = biological target: ScLsb2
# Experimental: as §1
# [48] = biological target: ScLsb3
# Experimental: as §1
# [49] = biological target: ScLsb4
# Experimental: as §1
# [50] = biological target: ScMyo3
# Experimental: as §1
# [51] = biological target: ScMyo5
# Experimental: as §1
# [52] = biological target: ScNbp2
# Experimental: as §1
# [53] = biological target: ScPex13
# Experimental: as §1
# [54] = biological target: ScRvs167
# Experimental: as §1
# [55] = biological target: ScSho1
# Experimental: as §1
# [56] = biological target: ScSla1-D1-D2
# Experimental: as §1
# [57] = biological target: ScSla1-D3
# Experimental: as §1
# [58] = biological target: SpAbp1-D1
# Experimental: as §1
# [59] = biological target: SpBbc1
# Experimental: as §1
# [60] = biological target: SpBzz1-D1
# Experimental: as §1
# [61] = biological target: SpBzz1-D2
# Experimental: as §1
# [62] = biological target: SpCyk3
# Experimental: as §1
# [63] = biological target: SpHof1
# Experimental: as §1
# [64] = biological target: SpHof1-2
# Experimental: as §1
# [65] = biological target: SpHof1-3
# Experimental: as §1
# [66] = biological target: SpHse1
# Experimental: as §1
# [67] = biological target: SpLsb1
# Experimental: as §1
# [68] = biological target: SpLsb4
# Experimental: as §1
# [69] = biological target: SpMyo1
# Experimental: as §1
# [70] = biological target: SpNbp2
# Experimental: as §1
# [71] = biological target: SpPex13
# Experimental: as §1
# [72] = biological target: SpRvs167
# Experimental: as §1
# [73] = biological target: SpSla1-D1-D2
# Experimental: as §1
# [74] = biological target: SpSla1-D3
# Experimental: as §1
binder,measurement,setting,value
PVLPPPRSPNRPTLS,SPOT peptide array binding signal intensity,[1],24
same,SPOT peptide array binding signal intensity,[2],700
same,SPOT peptide array binding signal intensity,[3],43
same,SPOT peptide array binding signal intensity,[4],20
same,SPOT peptide array binding signal intensity,[5],1
same,SPOT peptide array binding signal intensity,[6],≤ 0
same,SPOT peptide array binding signal intensity,[7],≤ 0
same,SPOT peptide array binding signal intensity,[8],9
same,SPOT peptide array binding signal intensity,[9],≤ 0
same,SPOT peptide array binding signal intensity,[10],1
same,SPOT peptide array binding signal intensity,[11],369
same,SPOT peptide array binding signal intensity,[12],15.5
same,SPOT peptide array binding signal intensity,[13],1.5
same,SPOT peptide array binding signal intensity,[14],5.67
same,SPOT peptide array binding signal intensity,[15],≤ 0
same,SPOT peptide array binding signal intensity,[16],≤ 0
same,SPOT peptide array binding signal intensity,[17],0.5
same,SPOT peptide array binding signal intensity,[18],418
same,SPOT peptide array binding signal intensity,[19],79
same,SPOT peptide array binding signal intensity,[20],1660
same,SPOT peptide array binding signal intensity,[21],31
same,SPOT peptide array binding signal intensity,[22],264
same,SPOT peptide array binding signal intensity,[23],56
same,SPOT peptide array binding signal intensity,[24],67
same,SPOT peptide array binding signal intensity,[25],≤ 0
same,SPOT peptide array binding signal intensity,[26],2
same,SPOT peptide array binding signal intensity,[27],1.5
same,SPOT peptide array binding signal intensity,[28],≤ 0
same,SPOT peptide array binding signal intensity,[29],1570
same,SPOT peptide array binding signal intensity,[30],2.5
same,SPOT peptide array binding signal intensity,[31],126
same,SPOT peptide array binding signal intensity,[32],114
same,SPOT peptide array binding signal intensity,[33],16.5
same,SPOT peptide array binding signal intensity,[34],≤ 0
same,SPOT peptide array binding signal intensity,[35],110
same,SPOT peptide array binding signal intensity,[36],≤ 0
same,SPOT peptide array binding signal intensity,[37],47.5
same,SPOT peptide array binding signal intensity,[38],186
same,SPOT peptide array binding signal intensity,[39],3.5
same,SPOT peptide array binding signal intensity,[40],20
same,SPOT peptide array binding signal intensity,[41],10
same,SPOT peptide array binding signal intensity,[42],≤ 0
same,SPOT peptide array binding signal intensity,[43],≤ 0
same,SPOT peptide array binding signal intensity,[44],63
same,SPOT peptide array binding signal intensity,[45],≤ 0
same,SPOT peptide array binding signal intensity,[46],284
same,SPOT peptide array binding signal intensity,[47],4
same,SPOT peptide array binding signal intensity,[48],4370
same,SPOT peptide array binding signal intensity,[49],372
same,SPOT peptide array binding signal intensity,[50],150
same,SPOT peptide array binding signal intensity,[51],14.5
same,SPOT peptide array binding signal intensity,[52],16
same,SPOT peptide array binding signal intensity,[53],47
same,SPOT peptide array binding signal intensity,[54],1120
same,SPOT peptide array binding signal intensity,[55],7
same,SPOT peptide array binding signal intensity,[56],483
same,SPOT peptide array binding signal intensity,[57],12.5
same,SPOT peptide array binding signal intensity,[58],70
same,SPOT peptide array binding signal intensity,[59],26
same,SPOT peptide array binding signal intensity,[60],295
same,SPOT peptide array binding signal intensity,[61],≤ 0
same,SPOT peptide array binding signal intensity,[62],1
same,SPOT peptide array binding signal intensity,[63],7.5
same,SPOT peptide array binding signal intensity,[64],12.5
same,SPOT peptide array binding signal intensity,[65],46.5
same,SPOT peptide array binding signal intensity,[66],108
same,SPOT peptide array binding signal intensity,[67],866
same,SPOT peptide array binding signal intensity,[68],3730
same,SPOT peptide array binding signal intensity,[69],71.2
same,SPOT peptide array binding signal intensity,[70],8
same,SPOT peptide array binding signal intensity,[71],≤ 0
same,SPOT peptide array binding signal intensity,[72],1240
same,SPOT peptide array binding signal intensity,[73],≤ 0
same,SPOT peptide array binding signal intensity,[74],≤ 0
RRRRRPHRIERPLSN,SPOT peptide array binding signal intensity,[61],1.25
same,SPOT peptide array binding signal intensity,[62],7
same,SPOT peptide array binding signal intensity,[63],217
same,SPOT peptide array binding signal intensity,[64],13
same,SPOT peptide array binding signal intensity,[65],456
same,SPOT peptide array binding signal intensity,[66],421
same,SPOT peptide array binding signal intensity,[67],≤ 0
same,SPOT peptide array binding signal intensity,[68],336
same,SPOT peptide array binding signal intensity,[69],3
same,SPOT peptide array binding signal intensity,[70],418
same,SPOT peptide array binding signal intensity,[71],10
same,SPOT peptide array binding signal intensity,[72],3.83
same,SPOT peptide array binding signal intensity,[73],5
same,SPOT peptide array binding signal intensity,[74],5
